Measured values published in PubChem BioAssay AID651800 (The Scripps Research Institute Molecular Screening Center, 2012).
Screen size: about 360,000 compounds; about 1,300 (0.36%) were called active. Only a selection was taken, and actives are over-represented in it overall. Values without a mark were called inactive. Rule as the data show it: active = inhibition above about 19%; inactive = the rest.

system: T-cell receptor (TCR); assay: small molecules blocking TCR binding to CD3 – biochemical, fluorescence, TAMRA-labeled TCR probe, primary screen (AID 651800); details: at 9.4 µM, active compounds read high;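 also: recombinant mutant TCR 2C K166C tagged with TAMRA read by polarization; 0% = receptor in buffer alone and 100% = receptor with positive control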

Going from `Cc1cc(N2CCN(C(=O)OC(C)(C)C)C[C@H]2C)ccc1N1CCN(Cc2ccccc2)[C@H](C)C1` to `O=C(CN1CCN(c2ccc(O)cc2)CC1)NC1CCCc2ccccc21` (configuration not stated), the inhibition falls from -1.77% to -3.37%.

Compared with `Nc1nc2c(ncn2[C@@H]2O[C@H](C(=O)N[C@H](Cc3ccccc3)C(=O)NCC3CCCCC3)[C@@H](O)[C@H]2O)c(=O)[nH]1`, `COc1cccc(-c2cc(CNC(=O)[C@@H](Cc3ccccc3)NC(=O)[C@H]3O[C@@H](n4cnc(C(N)=O)n4)[C@H](O)[C@@H]3O)no2)c1` is higher in inhibition: -5.72% for the first, 0.79% for the second.

First: CCCCCCCCN1C(=O)[C@@H](CC(=O)NCCCC)C[C@@]2(C(=O)OC)C1=C[C@H](C(C)(C)C)O[C@@H]2C
Second: CCOC(=O)N1CCN(C(=O)C[C@H]2C[C@@]3(C(=O)OC)C(=C[C@H](C4CCCC4)O[C@@H]3C)N(Cc3ccccc3)C2=O)CC1
The inhibition of the first is lower: 4.32% for the first, 8.81% for the second.

Going from `CC1(C)OC(=O)C2=C(CC(CCc3ccccc3)OC2c2ccc(Cl)cc2)O1` (configuration not stated) to `COC(=O)C1=C(C)N(Cc2cccc(C(F)(F)F)c2)C(=NCc2ccccc2)NC1c1ccc(Cl)cc1` (configuration not stated), the inhibition rises from 0.34% to 7.39%.

Going from `Cc1ccc(CCC(=O)Nc2ncc(Cc3cc(Cl)ccc3Cl)s2)o1` to `Cc1nn(Cc2ccc(Cl)cc2)c(Cl)c1/C=N/NC(=O)CNc1ccccc1F`, the inhibition rises from -1.49% to 4.16%.

Compared with `C=CCN=C1NC(c2ccccc2)C(C(=O)OC)=C(C)N1Cc1ccc(C(F)(F)F)cc1` (configuration not stated), `COC(=O)C1=C(C)N(Cc2ccc(C(F)(F)F)cc2)C(=NCc2ccccc2)NC1c1ccccc1C(F)(F)F` (configuration not stated) is higher in inhibition: -2.66% for the first, -1.22% for the second.

First: N#Cc1ccc(OCCCN2CCC(C(O)(c3ccccc3)c3ccccc3)CC2)c(F)c1
Second: OC(c1ccccc1)(c1ccccc1)C1CCN(CCCOc2ccc(-c3ccsc3)cc2)CC1
The inhibition of the first is lower: -1.37% for the first, 2.16% for the second.

First: COC(=O)c1ccc(CN2C(=O)[C@]3(OCCC=C[C@H]3C)c3c(Br)cccc32)cc1
Second: CC(=O)C1=C(C)N(Cc2ccccc2)C(=S)NC1c1cccc(Br)c1 (configuration not stated)
The inhibition of the first is lower: -2.86% for the first, -1.04% for the second.

First: C#CCOCCOCCOCCNc1nc(N2CCN(C(=O)C([C@@H](C)CC)n3cc(C(N)COC(=O)C(F)(F)F)nn3)CC2)nc(N2CCN(C(=O)[C@H](Cc3ccc(O)cc3)n3cc(C(N)[C@H](C)CC)nn3)CC2)n1 (some centres not stated)
Second: COc1cccc(CC(=O)N2CCN(C(=O)C(=O)c3cccc(C(F)(F)F)c3)CC2)c1
The inhibition of the first is higher: 1.55% for the first, 0.68% for the second.

Going from `CCCN1C(=O)c2[nH]nc(-c3ccccc3)c2C1c1ccccc1` (configuration not stated) to `COCc1[nH]nc2c1C(c1ccccc1)N(c1ccccc1)C2=O` (configuration not stated), the inhibition rises from 1.37% to 5.26%.

First: CN(C)c1ccc(/C=N/NC(=O)C(O)c2ccc(Br)cc2)cc1 (configuration not stated)
Second: CNC(=S)NNC(=O)c1ccc(N(C)C)cc1
The inhibition of the first is lower: 4.89% for the first, 5.64% for the second.

Going from `C#CCN([C@@H](C)C(=O)OCC)S(=O)(=O)c1ccc(Br)cc1F` to `COC(=O)[C@H](CC(C)C)NS(=O)(=O)c1c(F)cccc1F`, the inhibition falls from 1.93% to -1.84%.

Going from `C(=N/N1CCN(c2ccccc2)CC1)/c1cccs1` to `CSc1ccc(/C=N/N2CCN(Cc3ccccc3Cl)CC2)cc1`, the inhibition falls from 4.89% to -2.6%.

Going from `COC(=O)C1=C(C)NC(=S)NC1c1ccc(OC)cc1` (configuration not stated) to `Cc1[nH]nc2c1C(c1ccc(Br)cc1)NC2=O` (configuration not stated), the inhibition falls from 0.64% to -1.49%.

Going from `C[C@H](O)[C@@H]1CN2CCc3ccc(-c4ccc5c(c4)OCO5)cc3[C@@H]2C[C@@H]1N(C)C(=O)C1CCCCC1` to `C[C@H](O)[C@@H]1C(=O)N2CCc3c([nH]c4c(-c5ccc6c(c5)OCO6)cccc34)[C@@H]2C[C@@H]1N(C)C(=O)c1ccco1`, the inhibition falls from 8.65% to -0.59%.

First: O=C(N/N=C/c1ccc(Br)o1)c1cncc(Br)c1
Second: CC(=O)N/N=C(\C)c1ccc(Br)cc1Br
The inhibition of the first is lower: -0.44% for the first, 2.37% for the second.

Going from `O=C(CCNC(=O)c1ccccc1Cl)NN=Cc1ccco1` to `CCOC(=O)c1ccc(NC(=O)CNC(=O)c2ccco2)cc1`, the inhibition falls from -5.52% to -5.65%.

Compared with `CN1C(=O)C(Br)(Br)CC1c1cccnc1` (configuration not stated), `CC(C)(C)n1nc(C2CC2)c(Br)c1NC(=O)c1ccccc1F` is higher in inhibition: -8.3% for the first, -0.36% for the second.

Compared with `Cc1cc(Br)cn2c(Cc3ccccc3C(F)(F)F)c(-c3ccc(C#N)cc3)nc12`, `COC(=O)C1=C(C)N(Cc2ccccc2C(F)(F)F)C(=NCc2ccc(OC)cc2)NC1c1cccc(C(F)(F)F)c1` (configuration not stated) is higher in inhibition: 4.41% for the first, 6.08% for the second.

Going from `CCCCNC(=S)NNC(=O)c1cc(C)on1` to `O=C(NNC(=S)Nc1ccc(Br)cc1Cl)c1ccco1`, the inhibition falls from 11.9% to 0.36%.

First: COCCCNC(=S)N(Cc1ccccc1)Cc1ccc(F)cc1
Second: Cc1ccc(CNC(=O)Cc2cn(C)c3ccccc23)cc1
The inhibition of the first is lower: -3.1% for the first, 6.02% for the second.

First: O=C(C(=O)N1CCC(CNS(=O)(=O)Cc2ccccc2)CC1)c1cc2ccccc2o1
Second: O=C(NCc1ccccc1)[C@@H]1CCCN1C(=O)[C@H]1CCCN1C(=O)c1cccc(Cl)c1
The inhibition of the first is lower: -2.01% for the first, 5.36% for the second.

Compared with `Cc1ccc(CNC(=O)COc2ccc3c(c2)CCC3)cc1`, `Cc1ccc(NC(=O)C(=O)NCc2ccc(/C=N/NC(=O)c3c(C)nc4cc(C)ccn34)o2)cc1` is higher in inhibition: 1.31% for the first, 5.69% for the second.

First: O=c1[nH]c(-c2ccccc2)cn1C1CCN(Cc2ccc(-c3nc4ccc(F)cc4nc3-c3ccccc3)cc2)CC1
Second: C=CC[C@]12C[C@@]3(O[C@H](c4ccc(C(F)(F)F)cc4)N=C3C[C@H](c3ccc(OC)cc3)[C@H]1C)N(C1CCN(Cc3ccccc3)CC1)C2=O
The inhibition of the first is higher: 12% for the first, 3.26% for the second.

First: COC(=O)Cc1nnn2c1[C@H](C)[C@H](c1ccccc1[N+](=O)[O-])OCC2
Second: CN1CCCc2nc(-c3ccccc3)ccc21
The inhibition of the first is lower: 1.45% for the first, 3.5% for the second.

Compared with `COc1ccc(SSc2ccc(OC)cc2C(=O)O)c(C(=O)O)c1`, `COc1cc(OC)cc(C(=O)N[C@H](C(=O)Nc2nc3ccccc3[nH]2)C(C)C)c1` is lower in inhibition: 5.64% for the first, -1.15% for the second.

Going from `CCOC(=O)Cn1c2c(n(-c3ccc(F)cc3)c1=O)C=C(c1ccccc1)[C@@H](C)C(C(=O)N(C)C1CCCCC1)=C2` to `CCOC(=O)C1=C(C(=O)OCC)C2N(Cc3ccc(C#N)cc3)c3ccccc3[C@@]23C[C@@H](C(=O)OC)N(S(=O)(=O)c2ccc(F)cc2)C3=N1` (some centres not stated), the inhibition falls from 5.23% to -0.94%.

First: Cc1cccc(C(=O)Nc2ccc3c(c2)C(=O)N(CC(C)C)C3=O)c1
Second: CC(=O)Nc1ccc(NC(=O)[C@@H](NC(=O)c2cccc(C)c2)C(C)C)cc1
The inhibition of the first is lower: -1.41% for the first, 2.27% for the second.

First: COc1cccc(CNC(=O)[C@H]2CCCN2C(=O)[C@H]2CCCN2C(=O)C2CCCCC2)c1
Second: C[C@@H](CN1C2=NC[C@@H](Cc3ccccc3)N2C[C@H]1Cc1ccc(O)cc1)NC(=O)CCC1CCCCC1
The inhibition of the first is higher: -0.26% for the first, -8.44% for the second.

First: Cc1cc2c(nc1C)CCCN2C
Second: CN1C(=O)C2CC(O)C(SC3CC4C(=O)N(C)C(=O)C4CC3O)CC2C1=O (configuration not stated)
The inhibition of the first is lower: -1.06% for the first, 0.12% for the second.

Going from `CC(C)[C@H]1COCCS(=O)(=O)N1Cc1ccccc1-c1cccc2c1sc1ccccc12` to `CC(C)CC1NC(=O)c2cc(Cl)ccc2-n2c1nc1ccccc1c2=O` (configuration not stated), the inhibition rises from -8.35% to 3.77%.

First: O=[N+]([O-])c1ccc(C=Nc2ccc(Cl)cc2Cl)s1
Second: O=C(Nc1ccccc1)c1ccccc1Br
The inhibition of the first is higher: -1.69% for the first, -6.01% for the second.

First: COC(=O)c1c(-c2ccc(OC)cc2)c2c(c3c4cc(OC)ccc4n(S(=O)(=O)c4ccc(F)cc4)c13)C(=O)N(C)C2
Second: O=C(NC(=S)Nc1ccccc1C(=O)O)c1ccc(-c2ccc(Br)cc2)o1
The inhibition of the first is lower: -4.92% for the first, 4.88% for the second.

`Cc1noc(C)c1NC(=O)Nc1ccc2c(c1)C(=O)N([C@H](C)CO)C[C@H](C)[C@H](CN(C)Cc1ccncc1)OCCCC[C@@H](C)O2` gave an inhibition of 7.13%.

For `COc1cccc2c1C(=O)c1c(O)c3c(c(O)c1C2=O)CC(O)(C(C)=NNC(=O)c1ccc(Cl)c(Cl)c1)CC3OC1CC(N)C(O)C(C)O1` (configuration not stated), the inhibition was 158% (active).
In the case of `Cc1ccc(Cc2cnc(N)s2)o1`, the inhibition is reported as 20.7% (active).
With `CN1c2ccc(C=O)c3c(C=O)ccc(c23)N(C)C1(C)C` the inhibition was 35% (active).
In the case of `CN(C)c1ccc(N/C=C/C(=O)C(F)(F)F)cc1`, the inhibition is reported as 20.8% (active).
`CN1CCN(/N=C/c2ccc(C#N)cc2)CC1` was tested, and the inhibition was 51.9% (active).
For `O=C(CCNC(=O)c1ccccc1)NN=Cc1ccc(Br)o1`, the inhibition was 21.9% (active).
`COCCCNC(=S)NNC(=O)C(O)(c1ccccc1)c1ccccc1` was tested, and the inhibition was 24.9% (active).
For `CCOCC(=O)NCc1ccc2c(c1)cc(C)n2C`, the inhibition was 28.4% (active).
With `Nc1ccc2nc3c(=O)[nH]c(=S)[nH]c3nc2c1` the inhibition was 109% (active).
For `Cc1cccc(C(=O)Nc2ccc(C(=O)/C=C/c3cccs3)cc2)c1`, the inhibition was 19.4% (active).
`CCCC1OC23CCCCC2C(C#N)(C#N)C1(C#N)C(=N)O3` (configuration not stated) was tested, and the inhibition was 24.9% (active).
With `Cc1ccccc1NCC(=O)N/N=C\c1ccc([N+](=O)[O-])s1` the inhibition was 21.7% (active).
With `CC(=N\NC(=O)c1cc(Br)ccc1O)/C(=N/O)C(=O)Nc1ccccc1` the inhibition was 35.2% (active).
For `COc1ccc(Br)cc1C(=O)NC(=S)Nc1cc(-c2nc3ccccc3[nH]2)ccc1C`, the inhibition was 55.2% (active).
`CCC(=O)NC(=S)Nc1ccc(NC(=O)c2ccco2)c(Cl)c1` was tested, and the inhibition was 27.1% (active).
